Source: PubChem BioAssay AID894 (National Center for Advancing Translational Sciences (NCATS), 2007)
The campaign covered roughly 150,000 compounds. About 6,500 (4.3%) were called active. About 12% were inconclusive and are not listed. The call rests on the fitted dose curve; in most records, active means well fitted inhibition curve with a large enough effect (not every such curve was filed as active); inconclusive means small, poorly fitted or top-dose-only effect, or another doubt; inactive means no such curve, though single readings can be large or run the other way. Many of the other results were omitted from the sample, so actives are more common in it than they were.

target: 15-hydroxyprostaglandin dehydrogenase [NAD(+)] (Homo sapiens) (UniProt P15428); assay: qHTS Assay for Inhibitors of HPGD (15-Hydroxyprostaglandin Dehydrogenase); conditions: purified HPGD, NADH fluorescence kinetic, PGE2 substrate; activity change, negative = inhibition: stronger effect = lower value
How it was run: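 20 nM HPGD preincubated 15 min at room temperature with compound in 50 mM Tris-HCl pH 8, 0.01% Tween 20. Started with 1 mM NAD+ and 30 uM prostaglandin E2; NADH fluorescence (360/450 nm) read 5 times over 30-s intervals, last minus first.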
On the % scale 0 is the no-effect control and ±100 the full control effect; potency means the concentration at half of the fitted maximal effect.

Chain of 15-hydroxyprostaglandin dehydrogenase [NAD(+)] (Homo sapiens) (P15428 whole entry, looked up): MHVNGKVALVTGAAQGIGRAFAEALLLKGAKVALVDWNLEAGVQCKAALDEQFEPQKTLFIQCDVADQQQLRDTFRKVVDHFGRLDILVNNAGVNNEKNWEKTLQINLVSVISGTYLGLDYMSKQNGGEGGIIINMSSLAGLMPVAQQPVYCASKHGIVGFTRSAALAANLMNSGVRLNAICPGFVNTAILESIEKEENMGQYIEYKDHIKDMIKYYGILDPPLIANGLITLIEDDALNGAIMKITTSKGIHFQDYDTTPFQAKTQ

| SMILES | activity change, negative = inhibition | Potency |
| --- | --- | --- |
| COc1ccccc1N1CCN(C(=O)c2cc(-c3ccc(Br)cc3)on2)CC1 | -29.1% (inactive) |  |
| CC[C@H](C)[C@@H](NC(=O)O[C@@H]1C(=O)c2cc(OC)ccc2O[C@H]1c1cccc(OC)c1)C(=O)OC | -14.9% (inactive) |  |
| CN(C)S(=O)(=O)c1cc(NC(=O)CN2C(=O)NC3(CCCc4ccccc43)C2=O)ccc1Cl (stereo unspecified) | -12.7% (inactive) |  |
| COc1cc(Cl)c(C)cc1NC(=O)[C@@H]1CCCN1C(=O)c1cccs1 | -4.97% (inactive) |  |
| CCCCCCn1c(SCC(=O)c2ccccc2)nc2c1c(=O)[nH]c(=O)n2C | -21.9% (inactive) |  |
| Clc1ccc(CSc2nnc(/C=C/c3ccccc3)o2)c(Cl)c1 | -24.9% (inactive) |  |
| CC(C)c1ccc(N2CCN(C(=O)c3ccccc3NC(=O)/C=C(\C(=O)O)c3ccccc3)CC2)cc1 |  | 35.5 µM (active) |
| O=C(O)C1CC=CCC1C(=O)Nc1ccccc1C(=O)N1CCN(c2ccccc2)CC1 (stereo unspecified) | -1.15% (inactive) |  |
| O=S(=O)(NCc1ccccn1)c1ccc(F)cc1 | -6.74% (inactive) |  |
| O=C(Nc1ccccc1C(=O)NCCCn1ccnc1)c1ccc(Cl)cc1Cl | -7.71% (inactive) |  |
| Nc1nc(SCc2ccccc2Cl)n[nH]1 | -3% (inactive) |  |
| COc1ccc(OCC(=O)N2CCOCC2)cc1 | 4.8% (inactive) |  |
| Cc1nn(-c2ccccc2)c2c1C(c1cccc([N+](=O)[O-])c1)N(c1ccccc1)C(=O)N2 (stereo unspecified) | -6.84% (inactive) |  |
| O=C(NCc1ccco1)C1(c2ccc(Cl)cc2)CCCC1 | -8.03% (inactive) |  |
| O=C(O)c1ccc2c(c1)C(=O)N(NC(=O)c1ccc(O)cc1)C2=O | -11% (inactive) |  |
| Cc1ccc2[nH]c(=O)c(CC=C(Cl)Cl)c(C)c2c1 | -6.58% (inactive) |  |
| O=C(CSc1nnc2ccccn12)c1ccccc1 | 78.8% (inactive) |  |
| C=CCN(CC=C)S(=O)(=O)c1ccc(C(=O)Nc2nc3c(s2)CCc2ccccc2-3)cc1 | -28.8% (inactive) |  |
| O=C(CCOc1ccccc1)NCc1ccccc1 | -13.4% (inactive) |  |
| CCOc1ccc(NC(=O)CSc2ncnc3c2sc2ccccc23)cc1 | -9.21% (inactive) |  |
| COC(=O)c1ccc(NCC(=O)c2ccccc2)cc1 |  | 17.8 µM (active) |

| SMILES | activity change, negative = inhibition | Potency |
| --- | --- | --- |
| Cc1ccc(Nc2nnc(SCC(=O)c3cc4ccccc4o3)s2)cc1C | -14.9% (inactive) |  |
| COc1ccc(C)cc1NC(=O)C(Sc1ccccc1)c1ccccc1 (stereo unspecified) | -3.19% (inactive) |  |
| C=CCNC(=O)c1csc(-c2ccccc2)n1 |  | 15.8 µM (active) |
| COc1ccc(-n2nnnc2-c2nc3ccccc3s2)cc1 | -14.9% (inactive) |  |
| CCN(CC)C(=O)CSc1nnc(-c2cccc(OC)c2)o1 | -11.1% (inactive) |  |
| CCOC(=O)CNC(=O)/C=C/c1c(Cl)cccc1Cl | -4.86% (inactive) |  |
| COC(=O)C1=C(C(=O)OC)[C@@H]2N(C)c3ccccc3[C@@]23C[C@@H](C(=O)OC)N(S(=O)(=O)c2ccc(Br)cc2)C3=N1 | 0.758% (inactive) |  |
| O=C1/C(=C/c2ccc3c(c2)OCO3)CCC/C1=C\c1ccc2c(c1)OCO2 | -8.26% (inactive) |  |
| Cc1ccc(S(=O)(=O)N2CCC(N3CCCCCC3)CC2)cc1 | -7.84% (inactive) |  |
| CC(C)(C)NC(=O)C(=O)NCc1ccncc1 | -2.72% (inactive) |  |
| C#CCNc1nc(C(C)C)nc2c1nnn2Cc1ccccc1F | -2.63% (inactive) |  |
| COc1ccc(CNC(=O)CCn2cccc2)cc1 | -21.6% (inactive) |  |
| OC[C@H]1O[C@@H](n2cnc3c(N[C@H]4CC5CCC4C5)ncnc32)[C@H](O)[C@@H]1O (stereo partly specified) | -25% (inactive) |  |
| COc1ccc2c(c1)O[C@@H](c1ccc3c(c1)OCO3)[C@H](OC(=O)NCCc1ccc(OC)c(OC)c1)C2=O | -3.81% (inactive) |  |
| O=C(COc1nc2ccccc2nc1N1CCOCC1)NCC(F)(F)F | -9.54% (inactive) |  |
| Cc1cc(OCCCC(=O)NCCN2C(=O)S/C(=C\c3cccnc3)C2=O)ccc1Cl | -5.63% (inactive) |  |
| Cc1ccc(C(=O)Nc2c(C#N)c(C)c(C)n2Cc2ccccc2)cc1 | -7.72% (inactive) |  |
| Cc1noc(C)c1S(=O)(=O)N1CCCC(C(=O)Nc2nccs2)C1 (stereo unspecified) |  | 35.5 µM (active) |
| O=C(C1CCN(c2nnc(-n3cccc3)s2)CC1)N1CCc2ccccc2C1 |  | 14.1 µM (active) |
| Cn1cccc1/C=N/NC(=O)c1ccc(OC(F)(F)C(F)F)cc1 | -5.18% (inactive) |  |
| CCC(C)(C(=O)Nc1ccccc1C)N(C(=O)CNC(C)=O)c1ccc(C)cc1 (stereo unspecified) | 1.96% (inactive) |  |

| SMILES | activity change, negative = inhibition | Potency |
| --- | --- | --- |
| N#C/C(=C/c1cccc([N+](=O)[O-])c1)c1nnc2n1CCCCC2 |  | 20 µM (active) |
| COCCn1c(=NC(=O)c2ccccc2[N+](=O)[O-])sc2cc(S(C)(=O)=O)ccc21 | -11.2% (inactive) |  |
| Cn1c(SCC(=O)NC2CCCCC2)nnc1-c1cc2ccccc2o1 | -3.43% (inactive) |  |
| CCc1cccc(C)c1NC(=O)CSc1nnc(-c2ccco2)n1N | -10.6% (inactive) |  |
| O=c1c2c(ncn1Cc1ccccc1)nc1n2CCC1 | -17.9% (inactive) |  |
| CCc1c(C)sc(NC(=O)c2cccs2)c1C(N)=O |  | 8.91 µM (active) |
| Clc1ccc(C2=CSC3=Nc4cccc5cccc(c45)N23)cc1 |  | 7.94 µM (active) |
| Cc1ccnc(NC(=O)c2ccoc2C)c1 | -2.58% (inactive) |  |
| O=C1C2C3C=CC(C4CC34)C2C(=O)N1c1nccs1 (stereo unspecified) | -6.02% (inactive) |  |
| Cc1cccc(N2C(=O)SC(N(CC(=O)O)c3cccc(C)c3)C2=O)c1 (stereo unspecified) | -14.2% (inactive) |  |
| O=C(Cn1nnc(-c2ccccc2)n1)NCc1ccc2c(c1)OCO2 | -12.6% (inactive) |  |
| O=c1onc(-c2cccs2)n1Cc1ccccc1 | -5.59% (inactive) |  |
| Nc1nnc(SCC(=O)Nc2ccc3nc(SCC(=O)Nc4ccccc4)sc3c2)s1 |  | 4.47 µM (active) |
| O=C(c1ccc(Cl)c(Cl)c1)N1CCCC1 |  | 20 µM (active) |
| Cc1cc(C)cc(Oc2nc3c(C)cccn3c(=O)c2/C=C(\C#N)C(=O)NC2CCS(=O)(=O)C2)c1 (stereo unspecified) | -10.8% (inactive) |  |
| NS(=O)(=O)c1ccc(N=Cc2ccc(Br)s2)cc1 | -0.454% (inactive) |  |
| CCCc1nc(SCC(=O)Nc2ccccc2OC)c2c(=O)n(C)c(=O)n(C)c2n1 | -0.308% (inactive) |  |
| O=C(CN1CCN(c2ccc(O)cc2)CC1)NC1CCCc2ccccc21 (stereo unspecified) | -19.6% (inactive) |  |
| S=C1Nc2cc(Cl)ccc2Sc2ccccc21 | -14% (inactive) |  |
